Reference: the supplement of paper PMC12819154, “High-throughput peptide-centric local stability assay extends protein–ligand identification to membrane proteins, tissues and bacteria” (Nature Structural & Molecular Biology, 2025)
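Note: lysate desalted by size exclusion to strip endogenous ATP, peptide intensities built from DIA-NN precursor signals, and peptides missing any value discarded before comparison.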

Chain of UniProt P43340 (P43340 whole entry): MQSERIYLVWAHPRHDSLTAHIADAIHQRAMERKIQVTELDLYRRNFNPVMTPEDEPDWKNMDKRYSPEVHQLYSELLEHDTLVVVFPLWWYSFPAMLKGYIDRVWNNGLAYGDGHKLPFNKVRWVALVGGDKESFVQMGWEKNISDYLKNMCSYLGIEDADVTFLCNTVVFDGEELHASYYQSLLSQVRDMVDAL
Chain of UniProt P15373 (P15373 whole entry): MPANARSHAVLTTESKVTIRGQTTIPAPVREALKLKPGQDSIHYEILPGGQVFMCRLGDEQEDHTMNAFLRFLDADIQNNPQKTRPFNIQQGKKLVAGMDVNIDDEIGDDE
Chain of UniProt P00562 (P00562 whole entry): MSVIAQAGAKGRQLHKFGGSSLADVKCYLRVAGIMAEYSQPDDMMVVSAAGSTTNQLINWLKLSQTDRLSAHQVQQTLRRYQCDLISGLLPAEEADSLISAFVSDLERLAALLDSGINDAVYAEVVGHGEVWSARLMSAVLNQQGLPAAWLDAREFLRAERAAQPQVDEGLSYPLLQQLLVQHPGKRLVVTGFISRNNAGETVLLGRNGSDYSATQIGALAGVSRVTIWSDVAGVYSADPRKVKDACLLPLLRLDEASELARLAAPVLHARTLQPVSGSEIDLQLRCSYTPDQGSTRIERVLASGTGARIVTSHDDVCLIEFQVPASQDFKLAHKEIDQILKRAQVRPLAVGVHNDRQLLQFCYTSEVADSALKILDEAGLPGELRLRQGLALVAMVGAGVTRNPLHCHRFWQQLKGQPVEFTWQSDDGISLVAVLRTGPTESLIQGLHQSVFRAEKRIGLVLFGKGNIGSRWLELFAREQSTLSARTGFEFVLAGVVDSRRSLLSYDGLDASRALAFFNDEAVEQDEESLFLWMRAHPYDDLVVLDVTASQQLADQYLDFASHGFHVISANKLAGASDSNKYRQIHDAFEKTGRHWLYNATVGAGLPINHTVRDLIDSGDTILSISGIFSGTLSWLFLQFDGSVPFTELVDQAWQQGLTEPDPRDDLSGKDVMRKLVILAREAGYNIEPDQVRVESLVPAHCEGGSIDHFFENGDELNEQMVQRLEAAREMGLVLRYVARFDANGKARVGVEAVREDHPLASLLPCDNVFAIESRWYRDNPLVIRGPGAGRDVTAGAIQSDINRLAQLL
Chain of UniProt P77739 (P77739 whole entry): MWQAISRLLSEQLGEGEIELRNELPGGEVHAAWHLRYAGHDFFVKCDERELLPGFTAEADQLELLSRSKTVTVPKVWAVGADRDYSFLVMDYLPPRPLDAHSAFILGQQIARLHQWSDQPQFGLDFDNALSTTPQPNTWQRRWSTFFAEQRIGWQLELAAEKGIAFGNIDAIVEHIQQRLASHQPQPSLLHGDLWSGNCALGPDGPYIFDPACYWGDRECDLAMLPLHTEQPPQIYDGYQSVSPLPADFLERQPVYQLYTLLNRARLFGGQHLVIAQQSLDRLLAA
Chain of UniProt P77804 (P77804 whole entry): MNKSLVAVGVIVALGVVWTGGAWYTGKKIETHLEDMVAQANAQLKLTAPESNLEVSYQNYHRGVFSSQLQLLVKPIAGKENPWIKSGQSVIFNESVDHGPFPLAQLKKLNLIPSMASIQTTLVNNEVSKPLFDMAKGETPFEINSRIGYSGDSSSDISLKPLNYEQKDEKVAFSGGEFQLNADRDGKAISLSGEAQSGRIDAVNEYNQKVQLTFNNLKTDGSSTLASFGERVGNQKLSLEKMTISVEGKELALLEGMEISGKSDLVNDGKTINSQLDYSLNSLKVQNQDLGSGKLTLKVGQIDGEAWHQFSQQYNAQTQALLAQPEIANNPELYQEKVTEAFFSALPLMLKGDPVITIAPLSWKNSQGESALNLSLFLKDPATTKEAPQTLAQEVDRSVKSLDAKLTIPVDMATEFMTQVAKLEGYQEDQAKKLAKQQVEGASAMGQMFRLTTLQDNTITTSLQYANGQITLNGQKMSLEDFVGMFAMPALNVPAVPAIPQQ
Chain of UniProt P23883 (P23883 whole entry): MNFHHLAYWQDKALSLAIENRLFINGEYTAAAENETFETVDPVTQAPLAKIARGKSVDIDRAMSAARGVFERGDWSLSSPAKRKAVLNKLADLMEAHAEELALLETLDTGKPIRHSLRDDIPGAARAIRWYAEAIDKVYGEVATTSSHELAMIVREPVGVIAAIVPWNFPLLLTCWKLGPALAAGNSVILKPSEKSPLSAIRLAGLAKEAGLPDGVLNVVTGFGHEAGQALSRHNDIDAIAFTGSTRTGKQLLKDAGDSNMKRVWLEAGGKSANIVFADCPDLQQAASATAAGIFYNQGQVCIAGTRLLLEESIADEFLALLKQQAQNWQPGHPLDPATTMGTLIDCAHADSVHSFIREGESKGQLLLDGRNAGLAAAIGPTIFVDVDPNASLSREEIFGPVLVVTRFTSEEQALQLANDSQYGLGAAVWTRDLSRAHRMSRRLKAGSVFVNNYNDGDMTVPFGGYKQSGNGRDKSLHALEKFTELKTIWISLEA
Chain of UniProt P32662 (P32662 whole entry): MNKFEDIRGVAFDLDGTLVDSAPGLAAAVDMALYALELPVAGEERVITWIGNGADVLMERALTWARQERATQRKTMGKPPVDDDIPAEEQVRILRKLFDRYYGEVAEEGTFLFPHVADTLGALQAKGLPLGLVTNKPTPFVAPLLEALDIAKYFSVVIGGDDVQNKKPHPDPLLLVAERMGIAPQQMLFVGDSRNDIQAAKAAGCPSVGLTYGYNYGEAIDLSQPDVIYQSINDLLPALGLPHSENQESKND
Chain of UniProt P76909 (P76909 whole entry): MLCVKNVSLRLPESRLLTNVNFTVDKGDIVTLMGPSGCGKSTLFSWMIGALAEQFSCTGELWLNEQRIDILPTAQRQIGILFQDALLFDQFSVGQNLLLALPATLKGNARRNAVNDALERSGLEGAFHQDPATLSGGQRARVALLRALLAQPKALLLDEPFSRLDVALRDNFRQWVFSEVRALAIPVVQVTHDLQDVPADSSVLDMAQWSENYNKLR
Chain of UniProt P21514 (P21514 whole entry): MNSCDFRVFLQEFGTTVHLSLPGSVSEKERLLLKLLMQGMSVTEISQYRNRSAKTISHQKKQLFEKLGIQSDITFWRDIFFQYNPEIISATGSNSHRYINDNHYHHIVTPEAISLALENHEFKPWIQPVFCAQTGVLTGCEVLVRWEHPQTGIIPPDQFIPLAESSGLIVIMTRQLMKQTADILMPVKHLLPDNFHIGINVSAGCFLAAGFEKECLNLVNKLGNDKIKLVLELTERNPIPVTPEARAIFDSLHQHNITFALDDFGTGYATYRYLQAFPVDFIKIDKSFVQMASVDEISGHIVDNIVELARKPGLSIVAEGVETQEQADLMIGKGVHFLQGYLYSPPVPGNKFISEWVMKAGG
Chain of UniProt P09169 (P09169 whole entry): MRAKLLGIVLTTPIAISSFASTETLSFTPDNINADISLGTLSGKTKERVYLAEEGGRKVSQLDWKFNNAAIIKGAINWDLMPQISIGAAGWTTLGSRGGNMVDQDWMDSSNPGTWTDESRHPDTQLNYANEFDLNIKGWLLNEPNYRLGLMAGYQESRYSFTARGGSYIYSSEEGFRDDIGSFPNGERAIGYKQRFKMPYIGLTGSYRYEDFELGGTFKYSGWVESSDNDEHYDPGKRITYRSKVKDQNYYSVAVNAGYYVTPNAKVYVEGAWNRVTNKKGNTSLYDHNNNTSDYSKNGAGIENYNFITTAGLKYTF

These targets were tested with Nc1ncnc2c1ncn2[C@@H]1O[C@H](COP(=O)(O)OP(=O)(O)OP(=O)(O)O)[C@@H](O)[C@H]1O [adenosine 5'-triphosphate] (assay: log2 fold change of tryptic peptide abundance, ligand vs vehicle (limited proteolysis) (log2 ratio); higher = more trypsin-susceptible (destabilized)). Conditions: ligand concentration: 5 mM; sample: E. coli desalted lysate; replicate design: treated before aliquoting.
Protocol: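 HT-PELSA: desalted E. coli K-12 BW25113 lysate (with 12 mM MgCl2) incubated with 5 mM ATP (pH 7) or water for 30 min at 25 C, then a 4 min trypsin pulse at 22 C. Peptides were quantified by DIA-MS (4 replicates). Value is the peptide log2 fold change (treated/control); negative = stabilized. Scale: negative = ligand-stabilized region.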
For “UniProt P07862 (peptide sequence: AWTTLGCK, peptide start residue: 244)”, the log2 fold change was -0.633. “UniProt P00562 (peptide sequence: ILDEAGLPGELR, peptide start residue: 375)” showed a log2 fold change of 0.23. In the case of “UniProt P15373 (peptide sequence: SHAVLTTESK, peptide start residue: 7)”, the log2 fold change is reported as -0.194. Work on “UniProt P43340 (peptide sequence: KIQVTELDLYRR, peptide start residue: 34)” yielded a log2 fold change of 1.23. “UniProt P09169 (peptide sequence: MPYIGLTGSYR, peptide start residue: 198)” gave a log2 fold change of 1.26. “UniProt P21514 (peptide sequence: NPIPVTPEAR, peptide start residue: 237)” gave a log2 fold change of -2.06. “UniProt P77739 (peptide sequence: IGWQLELAAEK, peptide start residue: 152)” gave a log2 fold change of -0.651. “UniProt P77804 (peptide sequence: LEGYQEDQAKK, peptide start residue: 423)” showed a log2 fold change of 0.387. “UniProt P76909 (peptide sequence: SGLEGAFHQDPATLSGGQR, peptide start residue: 121)” gave a log2 fold change of 0.631. “UniProt P23883 (peptide sequence: ALSLAIENR, peptide start residue: 13)” showed a log2 fold change of -2.59. Work on “UniProt P32662 (peptide sequence: TMGKPPVDDDIPAEEQVR, peptide start residue: 75)” yielded a log2 fold change of 0.514.
